# WT yeast gro inh – growth inhibition of WT yeast, mitochondrial fusion screen; inhibition, % at 10 µM; mitochondrial fusion phenotypic screen, WT strain; AID 1362; 190,000 compounds, 2.1% hits; in the data active = inhibition above about 58%; tested in S. cerevisiae
# CHOP inh – inhibitors of CHOP induction in ER stress response; inhibition, % at 10 µM; CHO-K1 CHOP-promoter luciferase, tunicamycin-induced, 15-18 h; 220,000 compounds, 3.8% hits;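 active = compounds that reduced the stress-induced luciferase reporter signal by more than about 70% of percent inhibition, limit read from the data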;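 note: 0% = tunicamycin plus vehicle and 100% = wells without tunicamycin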
# Lmaj promast – inhibitors of Leishmania major promastigote growth | Leishmania major promastigotes, resazurin fluorescence viability | inhibition, % at 10 µM | 200,000 compounds, 9% hits; in the data active = inhibition above about 50%;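 note: promastigotes grown with compound for 44 hours at 28 °C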
# RAM inhibit – blocks the yeast RAM network; S. cerevisiae dse1pr::URA3 reporter, 5-FOA growth OD615, 2 d; analog-sensitive cbk1-as2 kinase mutant strain; inhibition, % at 50 µM; 190,000 compounds, 1.8% hits;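 active = inhibition above a set limit, 3 SD over mean compound inhibition, cut at about 8.4% in these data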;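 note: 0% = DMSO-only wells with no growth and 100% = 10 µM 1-NA-PP1 full growth; inhibition rescues growth on 5-FOA so higher OD means more RAM inhibition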
# * marks the source's active call; other numbers are inactive results; / = not tested or not shown. Sampled rows, rich in hits. Any-hit rate of the full collection: about 13%.
SMILES,WT yeast gro inh,CHOP inh,Lmaj promast,RAM inhibit
Cc1ccc(NC(=O)CSc2nc3ccccc3c(=O)n2CCCN2CCCCC2)cc1Cl,34.9,8.0,100.5*,0.0
COc1ccc(N2CCN(C(=O)c3ccccc3)CC2)c([N+](=O)[O-])c1,0.0,3.7,8.2,2.1
COc1ccc2cc(S(=O)(=O)NCCCN3CCOCC3)ccc2c1,-6.9,-1.2,89.5*,0.6
COc1ccc(/C=N/N2CCN(C3c4ccccc4-c4ccccc43)CC2)cc1O,7.1,91.7*,66.8*,-0.3
O=C(COc1ccc(Cl)cc1Cl)N/N=C/CCc1ccccc1,-6.0,75.2*,-4.8,2.0
Cc1ncsc1C(=O)Nc1nc2c(s1)CC(C)CC2 (centres undefined),64.8*,27.0,28.5,1.5
O=C(C1CCN(S(=O)(=O)c2cccc3nsnc23)CC1)N1CCc2ccccc21,-3.6,30.8,87.3*,0.8
Cn1c(N)c(C(=O)COC(=O)c2cc(C(F)(F)F)nc3ccccc23)c(=O)n(C)c1=O,5.2,22.1,13.4,1.6
CCc1ccc(NC(=O)N(CCCN2CCOCC2)C(C)c2cc3cccc(OC)c3o2)cc1 (centres undefined),22.5,13.8,53.8*,1.8
Clc1cccc(N/N=C(\Cc2nc3ccccc3[nH]2)c2ccccc2)c1,62.1,66.8,22.1,-0.5
Cc1cc(C)c(S(=O)(=O)N2CCCOC2CNC(=O)C(=O)NCCc2c[nH]c3ccccc23)c(C)c1 (centres undefined),-5.8,36.5,93.3*,-0.3
Cc1ccc(Cn2cc(SCC(N)=O)c3ccccc32)cc1,-14.3,18.0,-1.3,4.4
CC(C)(C)OC(=O)C(Cc1ccc(OC(C)(C)C)cc1)NC(=O)CNC(=O)OCc1ccccc1 (centres undefined),13.6,74.4*,16.7,5.5
CCOC(=O)NNC(=S)Nc1c(C)n(C)n(-c2ccccc2)c1=O,/,8.9,/,/
S=c1[nH]nc(COc2ccc(Cl)cc2)n1C1CCCCC1,25.2,38.3,-4.5,3.5
CCOC(=O)C1(Cc2cccc(OC)c2)CCN(Cc2cccn2-c2ccccn2)CC1,8.1,-1.2,22.1,0.0
COc1ccc(C2C(C#N)=C(N)OC3=C2C(=O)CCC3)cc1Cn1nc(C)c([N+](=O)[O-])c1C (centres undefined),-1.9,-21.8,92.8*,0.6
CCOC(=O)C(C)(C)N(Cc1cccc(C)c1)S(=O)(=O)c1ccc(Cl)c([N+](=O)[O-])c1,17.2,-25.0,86.0*,11.1*
Cc1ccccc1NC(=O)C1Cc2ccccc2CN1C(=O)OCc1ccccc1 (centres undefined),11.8,35.9,92.1*,1.7
COc1ccccc1CC(=O)Nc1cc2oc3ccccc3c2cc1OC,20.1,-4.3,9.7,4.6
CCCn1c(SCC(=O)NCc2ccccc2)n[nH]c1=O,-0.1,-24.0,-7.2,0.5
CC(C)Oc1ccc(OCCCN2CCCCCC2)cc1,13.4,13.4,100.0*,0.0
Cc1ccc(/C=C/C(=O)c2ccccc(=O)c2O)cc1C,-19.6,70.8*,97.2*,1.5
COC(=O)c1sccc1NC(=S)N1CCCCC1,13.8,3.6,2.3,2.6
COc1ccc2sc3ccccc3c(=O)c2c1,-14.0,51.1,-2.2,3.9
SMILES,WT yeast gro inh,CHOP inh,Lmaj promast,RAM inhibit
COc1ccc(/C=N/N=C2/NC(=O)CC(C(=O)O)S2)cc1 (centres undefined),-9.8,7.3,58.0*,1.3
Cc1cc(Cl)cc(Cl)c1OCCCCN(C)C,14.4,2.3,85.9*,0.5
CC(C)C(C)NC(=O)COC(=O)c1cccc(C(=O)OCC(=O)NC(C)C(C)C)n1 (centres undefined),8.5,-7.4,-1.1,2.9
c1ccc(CN2CCC(=NNc3nc4ccccc4[nH]3)CC2)cc1,12.2,0.4,9.7,-0.4
NC(=O)c1ccc(OCC(F)(F)F)nc1,/,1.4,/,/
Cc1ccc(NC(=O)CSCC(=O)N2c3ccccc3CCc3ccccc32)cc1,41.5,56.5,66.5*,3.4
NC(=O)c1cc(C(=O)c2ccccc2Cl)c[nH]1,9.1,24.2,4.7,-0.2
COc1ccc(/C=C(\NC(=O)c2ccccc2)C(=O)OC[C@@H]2CCC[N+]3(C)CCCCC23)cc1OC (some centres undefined),0.0,-12.6,-1.4,3.7
COC(=O)c1ccc2nc(C)c(C)nc2c1,-4.7,-20.7,-4.4,2.5
Cc1c(Cl)cccc1NC(=O)c1ncn[nH]1,/,1.2,/,/
O=C(Nc1scc(-c2ccccc2)c1C(=O)O)c1ccco1,-4.2,73.4*,-8.7,2.1
Cc1cccc(N2CCN(C(=O)C3CCN(S(=O)(=O)c4cccc5cccnc45)CC3)CC2C)c1 (centres undefined),11.2,28.4,14.2,2.5
O=c1nc(N/N=C/c2ccccn2)cn[nH]1,18.2,63.8,97.5*,1.9
COc1cc(NC(=O)c2csc(N)n2)cc(C(=O)Nc2cccc(C(F)(F)F)c2)c1,/,79.4*,/,/
CC(=O)c1cccc(NC(=O)N2CCC(NC(=O)C34CC5CC(CC(C5)C3)C4)CC2)c1,-13.4,13.2,55.4*,0.6
COc1ccc2cc3cc(C(=O)NCc4ccccn4)oc3nc2c1,14.5,1.6,9.0,2.2
COC(=O)C1=C(C)Nc2c(c(=O)n(C)c(=O)n2C)C1c1ccc(Cl)cc1 (centres undefined),-6.3,34.2,-1.3,1.4
COc1ccccc1N1CCN(C(=O)C(Sc2ccccc2)c2ccccc2)CC1 (centres undefined),29.6,52.2,81.5*,1.4
COc1cc(/C=C/c2ccc3c([N+](=O)[O-])cccc3n2)ccc1OCC(=O)O,/,-2.5,/,/
c1ccc(C(c2c[nH]c3ccccc23)c2c[nH]c3ccccc23)nc1,3.1,56.9,6.6,3.0
O=C(N=Nc1c(O)[nH]c2ccc(Br)cc12)c1cc(-c2cccc3ccccc23)n[nH]1,2.0,62.1,66.2*,5.8
N#Cc1cnc(N)c(Br)c1,-12.2,-1.5,-3.8,1.4
C=CCn1c(-c2ccccc2)nc2nc3ccccc3nc21,24.3,3.0,4.0,1.9
C/C(=N\NC(=S)NCc1ccccc1)c1ccc2ccccc2c1,64.4*,12.9,43.9,5.7
O=C(O)c1ccc(Oc2ccc(C(F)(F)F)cn2)cc1,-8.7,4.3,4.9,1.9
CC(C)CN(C)C(=O)CCc1nnc(Cc2cccc(C(F)(F)F)c2)o1,9.2,2.7,-4.5,0.5
O=C(Nc1ccccc1N1CCOCC1)c1cc(F)cc(F)c1,74.4*,-3.6,7.0,2.6
CCCn1c(=N)c(C(=O)NC2CCCC2)cc2c(=O)n3cccc(C)c3nc21,-12.0,-23.3,58.1*,2.6
CCOc1cccc(/C=N/NC(=S)Nc2cc(S(=O)(=O)N3CCOCC3)ccc2N2CCOCC2)c1O,2.5,29.5,84.6*,4.8
Cc1ccc(C(=O)Nc2nnc(NC(=S)Nc3ccccc3)s2)cc1,3.3,70.2*,15.1,7.8

# Screening results as filed in PubChem.
